According to PubChem BioAssay AID1159580 (chemical genetic matrix, 2015):
Among all 5,500 compounds or so, about 2,000 (36%) were called active. Not shown: some 18% with an inconclusive outcome. Rule as the data show it: active = normalized growth mostly below about 0.91 (no sharp cut-off); inconclusive = no clear call, values can overlap the other calls; inactive = mostly above about 0.92. Some of the results follow.

Experiment: chemical genetic growth profiling, strain panel (AID 1159580);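 also: tested at 20 µM; growth read once vehicle control cultures reached saturation at 30 °C; 1 = growth at the plate median or of vehicle wells; lower values mean less growth of the strain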
Conditions: S. cerevisiae deletion strains, growth OD
[1] = locus YAL013W, strain DEP1, active compounds read low
[2] = locus YBR229C, strain ROT2, active compounds read low
[3] = locus YDL101C, strain DUN1, active compounds read low
[4] = locus YDL134C, strain PPH21, active compounds read low
[5] = locus YDR150W, strain NUM1, active compounds read low
[6] = locus YEL061C, strain CIN8, active compounds read low
[7] = locus YGR078C, strain PAC10, active compounds read low
[8] = locus YHR030C, strain SLT2, active compounds read low
[9] = locus YHR087W, strain rtc3, active compounds read low
[10] = locus YJR043C, strain POL32, active compounds read low
[11] = locus YJR075W, strain HOC1, active compounds read low
[12] = locus YLR039C, strain RIC1, active compounds read low
[13] = locus YLR058C, strain SHM2 (second series), active compounds read low
[14] = locus YLR085C, strain ARP6, active compounds read low
[15] = locus YLR262C, strain YPT6, active compounds read low
[16] = locus YML094W, strain GIM5, active compounds read low
[17] = locus YMR219W, strain ESC1, active compounds read low
[18] = locus YMR263W, strain SAP30, active compounds read low
[19] = locus YNL153C, strain GIM3, active compounds read low
[20] = locus YNL298W, strain CLA4 (second series), active compounds read low
[21] = locus YNL322C, strain KRE1, active compounds read low
[22] = locus YNR030W, strain Alg12, active compounds read low
[23] = locus YPL055C, strain LGE1, active compounds read low
[24] = locus YPL241C, strain CIN2, active compounds read low
[25] = locus YPR135W, strain CTF4, active compounds read low

Measured: normalized growth

N#Cc1c(Cl)cccc1N1CCC(C(=O)NC(=O)Nc2ccc(Cl)cc2)CC1
inactive: [1] 0.998 | [2] 1.01 | [3] 1 | [4] 1.03 | [5] 1.04 | [6] 1.01 | [7] 1.01 | [8] 1.04 | [9] 1.02 | locus YJL187C, strain SWE1, active compounds read low 1.01 | [10] 1 | [11] 1.05 | [12] 1.01 | [13] 1.03 | [14] 1.07 | [15] 0.998 | [16] 1.04 | [17] 1.02 | [18] 1.01 | locus YMR307W, strain GAS1, active compounds read low 1.03 | [19] 1.01 | [20] 1.02 | [21] 1.01 | [22] 1.03 | [23] 1.1 | [24] 1.01 | [25] 1.04

N#Cc1c(Cl)cccc1N1CCCC1
inactive: [2] 0.935 | [4] 0.98 | [5] 0.85 | [13] 0.952 | [14] 0.791 | [18] 0.915 | locus YNL128W, strain TEP1, active compounds read low 0.922 | [25] 0.769
active: [1] 0.877 | [3] 0.87 | [6] 0.891 | [7] 0.851 | [8] 0.615 | [9] 0.886 | [10] 0.861 | [11] 0.801 | [12] 0.576 | [15] 0.567 | [16] 0.779 | [17] 0.931 | [19] 0.833 | [20] 0.762 | [21] 0.929 | [22] 0.83 | locus YOL006C, strain TOP1, active compounds read low 0.473 | [23] 0.776 | [24] 0.815
